NadD inh = inhibitors of Staphylococcus aureus NadD; inhibition, % at 20 µM; purified NadD enzyme, colorimetric absorbance read-out; actives 0.78% (n = 360,000); in the data active = inhibition above about 26%
NRP1-CendR mod = NRP-1/CendR interaction modulation. O14786. FAM-RPARPAR peptide binding to NRP-1, fluorescence polarization. inhibition, % at 25 µM. actives 0.85% (n = 360,000);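 active = inhibition or corrected inhibition above about 18%, plus a signal ratio from 0.5 to 1.5, limit read from the data, passing the limit was not always enough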
CRFBP-R2 block = CRF-BP/CRF-R2 complex antagonism. actives 0.59% (n = 350,000). inhibition, % at 11.8 µM. HEK293 CRF-R2/CRF-BP, CRF-induced calcium fluorescence. AID 588475;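 active = inhibition of the ligand-induced calcium signal above about 50% at the single tested concentration, limit read from the data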
Myeloid diff MLP = promotes myeloid progenitor differentiation; ER-HoxA9 myeloid progenitors, lysozyme-GFP differentiation, flow cytometry; calls only at 10 µM; actives 1% (n = 360,000); AID 624256;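 active = normalized GFP-positive differentiation at or above the plate's own cutoff, the solvent-only control mean plus 3 SD; inconclusive = no clear call, values can overlap the other calls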;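 also: cells exposed to compound for four days before flow analysis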
FAS TE block = FAS thioesterase (human) inhibition | P49327 | recombinant FAS-TE, OMFH fluorogenic substrate, fluorescence endpoint | inhibition, % at 15 µM | actives 0.67% (n = 360,000) | AID 602261;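 active = compounds whose normalised, plate-corrected inhibition of enzyme fluorescence in the single-dose primary screen is 50% or more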;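 also: 0% = DMSO with enzyme and 100% = substrate without enzyme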
NadD conf = confirmation of Staphylococcus aureus NadD inhibitors; shares compounds with NadD inh; purified S. aureus NadD, colorimetric enzyme assay; inhibition, % at 20 µM; actives 13% (n = 2,000); AID 624309; in the data active = inhibition mostly above about 42%, no sharp cut-off; inactive = mostly below about 42%
An asterisk follows results filed as active; i = inactive; ? = inconclusive; . = no result shown; + = active, no number. Sampled rows, rich in hits. Any-hit rate of the full collection: about 3.6%.

SMILES	NadD inh	NRP1-CendR mod	CRFBP-R2 block	Myeloid diff MLP	FAS TE block	NadD conf
COC(=O)c1cn(C(=O)c2ccco2)c2ccccc12	-0.4	-5.9	6.0	i	0.7	.
CCOC(=O)c1c(NC(=O)OC)sc(C(=O)N(C)C)c1C	-2.9	10.2	-16.1	i	-10.8	.
Cc1ccccc1CS(=O)(=O)c1ccc(C(=O)N2CCOCC2)cc1[N+](=O)[O-]	-1.4	11.5	-4.5	?	-2.3	.
COC(=O)CNC(=O)CSc1nnc(-c2ccc(OC)cc2)n1CC(C)C	-3.1	7.7	-3.6	i	-4.5	.
COc1cccc(NC(=O)CSc2nc(=O)n(Cc3ccncc3)c3c2CCCC3)c1	2.9	0.0	7.9	i	-8.1	.
CCOC(=O)c1sc2nc(-c3ccco3)c3c(c2c1N)CC(C)(C)OC3	31.6*	-33.1	-1.4	i	6.3	10.3
O=C(c1ccccc1)c1ccc2nc(-c3ccco3)c(-c3ccco3)nc2c1	74.5*	-37.6	-22.3	i	15.8	18.9
COc1ccc(N(CC(=O)N/N=C/c2ccc(-c3ccc([N+](=O)[O-])cc3)o2)S(=O)(=O)c2ccc(C)cc2)cc1	42.2*	-168.4	1.6	i	10.2	4.7
COc1ccc(-c2cc(C(F)(F)F)c3c(n2)sc2c(O)cc(=O)[nH]c23)c(OC)c1	29.6*	106.6	-126.3	i	-13.4	44.7
O=C(NC(=S)Nc1nc(-c2ccccc2)cs1)c1cncc(Br)c1	32.7*	-7.0	-27.4	i	0.2	11.3
COc1ccc(N2CCN(C(=O)CSc3nc4[nH]ncc4c(=O)n3-c3ccc(Br)cc3)CC2)cc1	14.8	6.2	13.3	i	-56.9	.
O=C(/C=C/c1ccc(Cl)c([N+](=O)[O-])c1)Nc1ccc(N2CCCC2)cc1	41.8*	16.2	6.1	i	4.7	-0.5
COc1ccc(NC(=O)C2(C)CCN2Cc2ccc(OC)c3ccccc23)cc1OC (stereo not given)	-1.6	1.3	.	i	19.1	.
Cc1cccc(-c2nnn3c2nc(NCCc2ccc(S(N)(=O)=O)cc2)c2ccccc23)c1	34.2*	-19.2	0.9	i	-5.0	11.1
Cc1ccc(C)c(N2CCN(C(=O)c3ccc4nc(-c5ccco5)c(-c5ccco5)nc4c3)CC2)c1	63.7*	6.5	-54.5	i	25.1	12.1
Cc1ccc(Cn2c(CCNc3nc(-c4ccc(Cl)c([N+](=O)[O-])c4)cs3)nc3cc(Cl)c(Cl)cc32)cc1	47.9*	14.3	1.8	i	36.6	2.1
CCN1CCN(Cc2ccc(NC(=O)c3ccc(C)c(NC(=O)c4c[nH]c5cc(C(F)(F)F)ccc5c4=O)c3)cc2C(F)(F)F)CC1	35.7*	-1.4	25.8	i	-29.7	-5.1
CC1(C(=O)Nc2ccc(F)c(Cl)c2)Cc2c(-c3ccc(C(N)=O)cc3)ccnc2O1 (stereo not given)	-1.2	-9.2	.	i	10.1	.
Cc1cc(C)n(-c2cc(N3CCN(S(=O)(=O)c4ccc5ccccc5c4)CC3)ccc2[N+](=O)[O-])n1	50.1*	10.8	-2.9	i	40.4	41.1
Nc1[nH]c(C(=O)c2ccccc2)c(-c2ccccc2Br)c1C(=O)NCc1ccc(-c2ccccc2)cc1	36.1*	-6.4	.	i	19.1	50.2*
Cc1ccc(Cn2cc(CN3CC(N4CCCC4)CS3(=O)=O)nn2)cc1 (stereo not given)	-15.5	-0.9	.	i	-8.2	.
Cc1ccc(Cn2c(C3CCCN3c3nc(-c4ccc(F)cc4)cs3)nc3cc(Cl)c(Cl)cc32)cc1 (stereo not given)	48.8*	-8.1	-11.0	i	40.1	26.1
COc1ccc(N(CC(=O)N/N=C/c2ccc(-c3ccc([N+](=O)[O-])cc3)o2)S(=O)(=O)c2ccc(C)cc2)cc1Cl	39.8*	-73.1	-28.0	i	5.7	2.2
O=C(Cc1csc(Nc2nc(=S)[nH]c3ccccc23)n1)NCc1cccc(Cl)c1	32.1*	-22.8	10.8	i	-9.2	2.4
Cc1cccc(C)c1NC(=O)COC(=O)c1c2c(nc3ccccc13)/C(=C\c1ccc3c(c1)OCO3)CCC2	47.8*	121.2	-56.4	i	-138.5	6.0
SMILES	NadD inh	NRP1-CendR mod	CRFBP-R2 block	Myeloid diff MLP	FAS TE block	NadD conf
C[C@H](CO)N1C[C@H](C)[C@@H](CN(C)Cc2ccc3c(c2)OCO3)Oc2cc(Br)ccc2S1(=O)=O	-3.3	-8.1	-14.9	i	19.5	.
COCCn1c(=NC(=O)c2ccc(S(=O)(=O)N3CCc4ccccc4C3)cc2)sc2cc(S(N)(=O)=O)ccc21	70.8*	2.3	-0.3	i	35.2	36.1
COc1ccc(C(=O)N2[C@@H](C(C)C)COc3cc(Br)ccc3S2(=O)=O)cc1	-0.9	0.9	14.3	i	28.3	.
Cc1ccc(S(=O)(=O)N2[C@@H](Cc3ccccc3)CO[C@H]2CC(=O)c2cccc3ccccc23)cc1	.	3.1	.	i	.	.
Cc1cc(C)c2oc(-c3ccc(C)c(NC(=S)NC(=O)/C=C/c4ccco4)c3)nc2c1	35.2*	-17.0	-1.0	i	19.6	-2.2
CCOC(=O)N1CCN(C(=O)COc2ccc(S(=O)(=O)NC3CCCCC3)cc2C)CC1	-3.7	5.5	-17.3	i	-6.4	.
Cc1ccc(C)c(NC(=O)CSc2nc3ccc(N4C(=O)c5ccccc5C4=O)cc3s2)c1	24.9	-3.3	27.1	i	-0.8	.
CCCCC(=O)NC(NC(=S)N1CCOCC1)C(Cl)(Cl)Cl (stereo not given)	-3.9	10.6	17.8	i	-4.2	.
O=C(NCN1CCOCC1)c1cnccn1	-3.0	-8.1	14.0	.	-2.2	.
COc1ccc(C2(SCC(N)C(=O)O)c3ccccc3-c3ccccc32)cc1 (stereo not given)	36.4*	-21.0	27.4	i	4.3	30.1
OCCCn1c(C2CCCN2c2nc(-c3ccc(Cl)cc3)cs2)nc2cc(Cl)c(N3CCCCC3)cc21 (stereo not given)	33.4*	30.4*	2.2	i	4.8	9.8
COc1ccc(S(=O)(=O)N2CCCCCC2)cc1C(=O)N1CCN(c2ccc(F)cc2)CC1	-0.2	-2.1	3.5	i	26.3	.
Cc1ccccc1/C=N/n1c(-c2cc(-c3ccccc3)n[nH]2)n[nH]c1=S	52.9*	-14.3	-3.4	i	2.7	22.2
CN(C)C(=O)c1cc(C(=O)c2ccccc2F)c[nH]1	0.3	-1.9	17.0	i	-4.8	.
CCOC(=O)c1cc(-c2ccc(N3C(c4ccsc4)=Cc4ccccc4C3CC(C)=O)cc2)cc([N+](=O)[O-])c1 (stereo not given)	31.6*	-0.7	.	i	15.3	-0.1
CCOC1=NN(c2ncc(C(F)(F)F)cc2Cl)C(=O)/C1=C/N(C)C	0.8	-10.4	-9.1	i	-4.4	.
CS(=O)(=O)c1sc2nc(-c3cccs3)cc(-c3ccccc3)c2c1N	73.5*	-12.1	-8.3	+	18.0	13.6

Screening results (PubChem)
